Source: PubChem BioAssay AID2417 (National Center for Advancing Translational Sciences (NCATS), 2010)
Hit rate of the full screen: of about 140,000 compounds, about 4,300 (3.1%) were called active. About 21% were inconclusive and are not listed.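 How the source made its calls: active means readout at or below -70, meaning at least 70% loss of cells showing the perinucleolar compartment, a nuclear body marking cancer cells; inconclusive means readout between -30 and a set limit; inactive means the rest.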 The sample as a whole holds a higher share of actives than the screen did.

Experiment: High Content Assay for Compounds that inhibit the Assembly of the Perinucleolar Compartment;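 further: plate controls were DMSO wells for no effect and camptothecin positive control wells for full effect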
Conditions: PC3M PTB-GFP, PNC prevalence imaging, 16 h; at 10 µM; stronger effect = lower value
Procedure, shortened: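 Compounds are pinned in duplicate onto adhered PC3M cells stably expressing GFP-tagged PTB and incubated 16 h at 37 C. Cells are then fixed, nuclei stained with Hoechst, and PNC-positive cells counted.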

SMILES	activity change (PNC), negative = inhibition
O=C(O)c1cccc(N=NN2CCCCCC2)c1	12.1% (inactive)
COc1ccc(S(=O)(=O)N2CCC(C(=O)N3CCc4ccccc4C3)CC2)cc1OC	-84.1% (active)
CCOC(=O)c1c(NC(=O)Cn2nc(C(F)(F)F)cc2C)sc2c1CCC2	36.1% (inactive)
O=C(Nc1ccccc1F)c1ccccc1-c1ccc(C(F)(F)F)cc1	16.7% (inactive)
CN1/C(=C\C(=O)c2cccnc2Cl)C(C)(C)c2ccccc21	78% (inactive)
COc1ccc(C2=NOC(C(=O)NCc3ccco3)C2)cc1OC (configuration not stated)	-87% (active)
O=C(Nc1cc(C(F)(F)F)ccc1Cl)c1cc(C2CC2)on1	-19.5% (inactive)
CN(c1ccccc1)c1nc(N)c([N+](=O)[O-])c(NCc2ccco2)n1	22% (inactive)
Cc1cc(C(C)(C)C)cc(C)c1N	15.5% (inactive)
Cc1ccc(C2=NN(C(=O)CSc3nc(N)cc(N)n3)C(c3ccco3)C2)cc1 (configuration not stated)	-113% (active)
CCCCN=C1N/C(=C\c2ccco2)C(=O)N1c1ccccc1	-16.5% (inactive)
CN1CCN(CC(=O)Nc2sc3c(c2C#N)CCC(C(C)(C)C)C3)CC1 (configuration not stated)	-86.5% (active)
CCOc1ccc(N2C(=O)/C(=C/c3ccc(C)o3)N(C)C2=S)cc1	15.7% (inactive)
Cc1onc(-c2ccccc2)c1C(=O)NNC(=S)NC(=O)c1ccc(F)cc1	19.1% (inactive)
Cc1cc(C(=O)COc2ccccc2[N+](=O)[O-])c(C)n1-c1cccc(S(=O)(=O)N2CCOCC2)c1	101% (inactive)
C[N+]1(CC(O)COc2ccccc2)CCN(C(=O)c2ccc([N+](=O)[O-])cc2)CC1 (configuration not stated)	13% (inactive)
Cc1nc(CNS(=O)(=O)c2cccnc2)cs1	14.3% (inactive)
O=C(NCCN=C1NS(=O)(=O)c2ccccc21)c1ccc(S(=O)(=O)N2CCOCC2)cc1	-5.59% (inactive)
Nc1nc(NCCCN2CCOCC2)nc(Nc2ccccc2)c1[N+](=O)[O-]	-16.9% (inactive)

SMILES	activity change (PNC), negative = inhibition
O=C(/C=C/c1c(Cl)cccc1Cl)NCc1ccccc1	-1.54% (inactive)
Cc1nc2ccccc2cc1OCc1ccc(F)cc1	41.2% (inactive)
CCOC(=O)/C=C/C(=O)OCC(=O)NC(c1ccccc1)c1ccccc1	-28.2% (inactive)
O=C(COc1ccccc1F)NNC(=O)c1ccc(N2CCCCC2)c([N+](=O)[O-])c1	-26.5% (inactive)
COc1ccccc1-c1nnc(NC(=O)c2cccc(N3C(=O)CCC3=O)c2)o1	-7.63% (inactive)
CC(=O)c1c(O)cc2n(c1=O)-c1ccc(Cl)cc1C2(C)C	-2.74% (inactive)
Cc1ccc(-c2cc(C(=O)N/N=C/C=C/c3ccccc3)n[nH]2)o1	-21.8% (inactive)
CN(C)CCNC(=O)/C(=C/c1cccc([N+](=O)[O-])c1)NC(=O)c1ccccc1	-1.37% (inactive)
O=C(c1ccccc1-c1ccccc1)N1CCOCC1	-12% (inactive)
N#CC1=C(N)N(c2ccccc2)C2=C(C(=O)CCC2)C1c1ccccc1 (configuration not stated)	5.97% (inactive)
Cc1cccc(NC(=O)CN2C(=O)CNC2=O)c1	48.7% (inactive)
COc1ccc(C)cc1S(=O)(=O)N(CC(=O)Nc1cccc([N+](=O)[O-])c1)c1ccc(C)cc1	-81.9% (active)
COc1cc(/C=C/C(=O)OCC(=O)Nc2cccc(Oc3ccccc3)c2)ccc1O	-28.3% (inactive)
COc1ccc(C(CCNCc2ccccc2F)c2ccc(F)cc2)cc1 (configuration not stated)	-83.9% (active)
C/C(=N\NC(=O)c1ccc(NS(=O)(=O)c2cccs2)cc1)c1ccc2ccccc2c1	3.73% (inactive)
Cc1ccnc(NS(=O)(=O)c2ccc(NC(=O)c3ccc(S(=O)(=O)N4CCOCC4)cc3)cc2)n1	-19.3% (inactive)
Cc1ccc(Cl)cc1N1CCN(C(=O)c2cccc3c(=O)c(C)c(-c4ccccc4)oc23)CC1	2.98% (inactive)
COCC(C)n1c(C)cc(C(=O)CSc2cc(C)c3ccccc3n2)c1C (configuration not stated)	-11.6% (inactive)
COc1ccc(NC(=S)NCC2CCN(c3ccc(OC)cc3)C2)cc1 (configuration not stated)	-116% (active)

SMILES	activity change (PNC), negative = inhibition
O=[N+]([O-])c1cccc(S(=O)(=O)N2CCCCCC2)c1	-7.16% (inactive)
O=C(Nc1cccc2ccccc12)N1CCN(Cc2ccc3c(c2)OCO3)CC1	-95.4% (active)
Cc1cc(NC(=O)c2cccc(N3C(=O)CCC3=O)c2)no1	-7.91% (inactive)
Cn1c(=O)c(Sc2ccc(Cl)cc2)c(O)c2ccccc21	-25.4% (inactive)
COc1ccc(C2CC(c3ccccc3)=NN2C(=O)c2ccc(Cl)c([N+](=O)[O-])c2)cc1 (configuration not stated)	27.8% (inactive)
N#CC1=C(SCc2ccc(C#N)cc2)N=C(N)C(c2nc(-c3ccccc3)cs2)C12CCCCC2 (configuration not stated)	-112% (active)
O=C(NCCc1ccccc1)C1CCC(Cn2c(=O)c3ccccc3n(Cc3cccnc3)c2=O)CC1 (configuration not stated)	13.2% (inactive)
Cc1ccc(NC(=S)NC(=O)c2ccc(-c3ccccc3)cc2)c(C)c1	6.22% (inactive)
Cc1cc(NS(=O)(=O)c2ccc(NC(=S)NC(=O)c3ccc(F)cc3Cl)cc2)no1	-22% (inactive)
O=S(=O)(NCC1CCCO1)c1cnc(Cl)c(Cl)c1 (configuration not stated)	-19.6% (inactive)
O=C(c1cccnc1NCc1ccccc1)N1CCOCC1	40.9% (inactive)
CCCCN(Cc1ccccc1)C(=O)C1CCN(Cc2sccc2C)CC1	30.3% (inactive)
CCc1nnc(NC(=O)C2CCCN2S(=O)(=O)c2ccccc2)s1 (configuration not stated)	0.753% (inactive)
COc1cc(OC)cc(C(=O)NC2CCN(C(=O)N3c4ccccc4Sc4ccccc43)CC2)c1	-91% (active)
COc1ccccc1NC(=O)CCCc1c[nH]c2ccccc12	-4.48% (inactive)
COc1ccc([C@H]2[C@H](C(C)=O)N3N=Cc4ccccc4C3C23C(=O)OC(C)(C)OC3=O)cc1 (some centres not stated)	11.5% (inactive)
Cc1cc(Oc2ccccc2)nc(N2CCOCC2)n1	31.1% (inactive)
CSCCC(Nc1ccc(S(=O)(=O)N2CCOCC2)cc1[N+](=O)[O-])C(=O)OCC(=O)N(C(C)C)C(C)C (configuration not stated)	-25.5% (inactive)
COc1ccc(C(=O)O/N=C(\N)Cc2ccc(Cl)cc2Cl)cc1OC	-26.7% (inactive)
